# Bioassay records (PubChem)
# This is a sample that favours compounds with a hit; in the whole collection about 8.8% have one here.
# KB-V1 MDR tox: qHTS assay for MDR1-selective chemotherapeutics: Primary screen using the drug-selected MDR subline cells KB-V1. KB-V1 MDR cells viability, CellTiter-Glo, 72 h. Potency, µM (doses to about 46.1 µM), most hits filed as cytotoxic. 400,000 compounds, 3.4% hits; further: potency means the concentration at half of the fitted maximal effect; nearly all actives have a fitted effect of over 60% in size
#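 Potencies derive from concentration-effect curves fitted to normalized luminescence (CellTiter-Glo) of KB-V1 cells treated for 72 h at 37 degrees C in phenol-red-free DMEM containing 10% FBS.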
# HT1080-NT tox: qHTS for induction of synthetic lethality in tumor cells producing 2HG: qHTS for the HT-1080-NT fibrosarcoma cell line | HT-1080-NT fibrosarcoma viability, CellTiter-Glo ATP luminescence, 48 h | Potency, µM (titrated, usually from 46.1 µM), for the others: at the top dose activity, negative = less viability, hits mostly cytotoxic | 360,000 compounds, 1.6% hits;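 further: NT is the 2HG producing partner of a matched IDH1 knockdown line; potency means the concentration at half of the fitted maximal effect; 0% = DMSO-treated cells and -100% = media-only wells without cells; nearly all actives have a fitted effect of over 55% in size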
#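 Toxicity toward the 2HG-producing NT line was scored as %Activity, normalised to DMSO and no-cell wells, from CellTiter-Glo luminescence after 48 hours' treatment.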
# IL1B secr inh: qHTS for Inhibitors of Inflammasome Signaling: IL-1-beta AlphaLISA Primary Screen; activity change, % at 57.5 µM; THP-1 LPS/ATP IL-1B secretion, AlphaLISA, 16 h; hits give low values; 360,000 compounds, 4.7% hits; AID 743279, 2014; in the data active means activity change below about -50%; inconclusive means mostly about -30% to -49%
#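 Secreted IL-1B measured by AlphaLISA bead assay after 16 h compound exposure of THP-1 cells; compounds (final up to 57.5 uM) added 1 h before LPS (250 ng/mL) and ATP (1.25 mM) stimulation; lower signal means less secretion.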
# HT1080 IDH1KD tx: qHTS for induction of synthetic lethality in tumor cells producing 2HG: qHTS for the HT-1080-IDH1KD cell line. Potency, µM (doses to about 46.1 µM), inactives show top-dose activity, negative = toxicity, most hits filed as cytotoxic. HT-1080 IDH1 knockdown viability, ATP luminescence, 48 h. 360,000 compounds, 2% hits. AID 686971, 2013;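 further: potency means the concentration at half of the fitted maximal effect; 0% = DMSO wells and -100% = cell-free medium wells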
#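 After a 2 h attachment period, IDH1KD HT-1080 cells took pin-transferred compound for 48 h at 37 °C; ATP-based luminescence after 10 min room-temperature reagent incubation reported viability.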
# KB-3-1 tox: qHTS assay for MDR1-selective chemotherapeutics: Primary screen using the parental adenocarcinoma cell KB-3-1; KB-3-1 viability, CellTiter-Glo ATP luminescence, 72 h; Potency, µM (doses to about 46.1 µM), most hits filed as cytotoxic; 400,000 compounds, 1.4% hits; further: potency means the concentration at half of the fitted maximal effect; nearly all actives have a fitted effect of over 60% in size
#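 Parental KB-3-1 viability, qHTS format: 72 h compound exposure, 37 °C; CellTiter-Glo; media-only wells and DMSO plates as controls; concentration-effect fits on corrected data.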
# Starred values were filed as active, the others as inactive; i = inactive; ? = inconclusive; . = not tested or not shown; ! = not confirmed by another sample; [ ] = another dose, or the depositor's remark. Unless noted, the call rests on the fitted dose curve; in most records, active means well fitted curve in the direction sought with a large enough effect; inconclusive means small, poorly fitted or top-dose-only effect, or another doubt; inactive means no such curve, though single readings can be large; an effect the other way counts as inactive or inconclusive. Unless noted, on the % scale 0 is the no-effect control and ±100 the full control effect.
SMILES,KB-V1 MDR tox,HT1080-NT tox,IL1B secr inh,HT1080 IDH1KD tx,KB-3-1 tox
COCCN(CC(=O)Nc1ccccc1C(F)(F)F)C(=O)c1ccc(-n2cccn2)cc1,i,-1.7%[9.24 µM],14.3,9.6%,i
COc1cc(SC)ccc1C(=O)Nc1cccc(C)n1,i,-6.5%,-69.7*,-7.4%,i
O=[N+]([O-])c1ccc(O)c(/C=N/Nc2ccccn2)c1,i,11.6µM*,-101.0*,10.3µM*,?
CC(C)(C)C(=O)NCc1ccc(C(=O)CSc2nnc(-c3ccncc3)n2C2CC2)s1,i,0.7%,4.9,-3.2%,i
Cc1ccc(S(=O)(=O)n2ccc(=O)[nH]2)cc1,i,8.5%,3.9,11.0%,i
CCc1cccc(CC)c1NC(=O)C(CC)n1nc(C)n2c(cc3cc(C)ccc32)c1=O (stereo unspecified),i,.,.,.,i
CN(C(=O)CSc1nc2ccc(NC(=O)COc3ccc(Cl)cc3)cc2s1)c1ccccc1,20.6µM*,.,.,.,?
CCn1c(CNC(C)=O)nnc1SCC(=O)c1ccc(Br)cc1,i,12.6µM*,-0.3,?,i
O=C(Nc1cccnc1)c1ccc(COc2cc(Cl)ccc2Cl)o1,23.1µM*,?,-1.9,23.1µM*,?
CC(NC(=O)/C(C#N)=C/c1ccc(Cl)c([N+](=O)[O-])c1)c1ccccc1 (stereo unspecified),i,?,-97.9*,?,i
O=C(O)Cn1nc(-c2ccccc2)ccc1=O,?,-1.6%,5.8,-2.9%,i
O=C(CSc1nnc(CCCN2C(=O)c3cccc4cccc(c34)C2=O)n1-c1ccccc1)NCCCN1CCOCC1,i,15.8%,9.1,14.4%,i
CC(C)NC(=O)C1(C)CCCCN1Cc1ccc(OCc2ccccc2)cc1 (stereo unspecified),?,?,1.7,?,16.4µM*
Cc1ccc2cccc(NC(=S)NC(=O)c3ccn(C)n3)c2n1,i,7.94µM*,20.0,7.94µM*,i
CCOC(=O)c1cc(-c2ccccc2)n(CCCC(=O)Nc2ccc(C)c(Cl)c2)c1C,i,.,.,.,i
COc1cccc(NC(=O)C2CCN(S(=O)(=O)c3cccc4nonc34)CC2)c1,i,.,.,.,i
Cc1cc(N2CCCCC2)nc2ccc(NC(=O)c3ccc(Br)o3)cc12,?,?,-66.0*,?,?
O=C1CSC(c2cccc(F)c2)N1c1ccccc1 (stereo unspecified),i,10.1%,1.0,-0.3%,i
CCOC(=O)C1CCCCN1S(=O)(=O)c1ccc2c(c1)CC(C)N2C(=O)C1CCC1 (stereo unspecified),i,?,-6.5,-4.6%,?
COc1ccc(C2CC(c3ccccc3OC(C)=O)=NN2C(=O)/C=C/c2ccccc2)cc1OC (stereo unspecified),?,-19.8%,-25.8,?,?
COc1cccc(-c2noc(-c3ccc(Cl)nc3)n2)c1,i,4.1%,-75.3*,-3.3%,i
COCCn1c(SCC(=O)Nc2cccc(S(N)(=O)=O)c2)nc2cc(Cl)ccc2c1=O,i,-8.6%,-68.0*,-22.6%,i
COC(=O)c1ccc(CN(c2ccc(C(=O)O)c(O)c2)S(=O)(=O)c2ccc(Cl)c([N+](=O)[O-])c2)cc1,i,-9.2%,-85.7*,-15.5%,i
Cc1cc(N=Nc2ccc(C)c(N=Nc3cc(C)c(N)cc3N)c2)c(N)cc1N,?,-17.5%,-16.9,-16.3%,i
On1nnc2c3ccccc3c3ccccc3c21,i,1.3%,42.1,1.5%,i
SMILES,KB-V1 MDR tox,HT1080-NT tox,IL1B secr inh,HT1080 IDH1KD tx,KB-3-1 tox
Cc1ccc2c(c1)c(/C=C/c1cc[n+](C)cc1)c(C)n2C,i,?,-62.7*,?,?
O=c1[nH]c(NCc2ccco2)nnc1Cc1ccccc1Cl,?,?,-16.5,?,5.8µM*
Cc1ccc2oc3c(c(=O)c2c1)C(c1ccc(F)cc1)N(Cc1ccc2c(c1)OCO2)C3=O (stereo unspecified),i,.,.,.,i
CC(C)C[C@H](N)c1nnc(SCc2ccc(Cl)cc2Cl)o1,?,.,.,.,i
Oc1[nH]c2ccccc2c1C=Nc1ccc2c(c1)OCCO2,16.4µM*,-0.9%,-89.8*,4.9%,i
COc1ccc2cc3c(N)nn(C(=O)c4ccc(F)cc4)c3nc2c1,?,0.0%,?,-1.1%,i
C=C1CCN([C@@H](Cc2ccccc2)C(=O)NCCC(C)C)S(=O)(=O)c2ccccc21,i,0.0%,-4.9,9.1%,i
C#CCn1c2ccccc2c2nc3ccccc3nc21,18.4µM*,-6.8%,1.6,-0.1%,i
COc1cccc(CN(C)C(=O)c2cccc(NC(=O)CC3SC(N4CCCCC4)=NC3=O)c2)c1OC (stereo unspecified),i,0.6%,-13.4,-6.2%,i
C/C(=N\Nc1nc(Cl)c(Cl)cc1Cl)c1ccc(S(=O)(=O)NCc2ccco2)cc1,11.6µM*,-2.2%,-19.7,-29.3%,?
OCCCCNCc1ccc(OCc2ccc(Cl)cc2Cl)cc1,i,?,-100.6*,?,i
O=C(NC1CCCC1)C1C(c2ccc(C(F)(F)F)cc2)=Nc2ccccc2N1C(=O)c1cc2ccccc2[nH]1 (stereo unspecified),13µM*,-29.3%,23.6,-25.0%,?
CCN(CC)c1ccc(/C=C/c2ccncc2)cc1,i,.,.,.,0.517µM*
Cn1c(=NC(=O)CCl)sc2ccccc21,?,5.8µM*,-120.2*,6.51µM*,i
COc1ccc(/C=C2\SC(=S)N(CCC(=O)N3CCCCC3)C2=O)cc1,i,0.9%,-5.5,8.7%,i
Cc1c(N=C2N=C(NC(=O)c3ccc(F)cc3)c3ccccc32)c(=O)n(-c2ccccc2)n1C,?,?,-8.1,24.7%,i
COc1ccc(N2CCN(C(=O)C(C)n3c(=O)cc(C(F)(F)F)c4c(C)nn(C)c43)CC2)cc1 (stereo unspecified),i,.,.,.,i
CCCCc1cc(=O)oc2c(CN(C)C)c(O)ccc12,i,-10.3%,-2.3,-11.0%,i
